In PubChem BioAssay (NCI) one finds growth data, which are given here for 13 compounds.

The panel holds about 83,000 compounds, 20% with a hit somewhere; the sample as a whole holds those more often.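 Compound tested at a single concentration for 48 hours in 96-well plates; a percent growth value below 10 was scored as active.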 Active and inactive are the calls of the source.

The subject of the assay is HCT-15 colon. Nature of the assay: NCI-60 one-dose screen, 48 h (100 = growth as untreated, 0 = no growth, -100 = all killed). The conditions noted are these: 10 µM unless noted.
In the case of `C#C[C@]1(O)CC[C@H]2[C@@H]3CC=C4c5sc(N(C)c6ccccc6)nc5CC[C@]4(C)[C@H]3CC[C@@]21C`, the growth is 27.8% (inactive).

Regarding `CC(=O)c1c([Si](C)(C)C)c2cc(C#N)ccn2c1C(=O)c1ccc(Br)cc1`, the growth was 85.1% (inactive).

As to `O=C(CSc1nc2ccccc2c(=O)n1-c1ccc(Cl)c(Cl)c1)Nc1ccc(S(=O)(=O)Nc2ccc(Cl)nn2)cc1`, the growth is 99.5% (inactive).

In the case of `C#CCN(C)CCCOc1ccc(NCc2ccc(/C=C/C(=O)NO)cc2)cc1Cl`, the growth was 8.05% (active).

With `O=C(NNc1nc2cc(F)cc(F)c2n2cccc12)c1cccnn1`, the growth is 27.9% (inactive).

As to `COc1ccc(/C(=N\NC(N)=S)c2ccc(Cl)cc2)cc1OC`, the growth is 16% (inactive).

On to `COc1ccc(-c2c(C(N)=O)c(N)n(Cc3nc4ccccc4[nH]3)c(=O)c2C#N)c(OC)c1`, for which the growth is 98.4% (inactive).

On to `Cc1cc(Br)ccc1-n1cc(C#N)c(N)c1C(=O)c1ccc(Br)cc1`, for which the growth is 97.6% (inactive).

`CN1CCN(Cc2ccc(NC(=O)c3cncc(C#Cc4cnc(N)nc4)c3)cc2C(F)(F)F)CC1`: the growth was 17.2% (inactive).

`CCOC(=O)c1c(NC(=O)c2ccc(C(F)(F)F)cc2)sc2c3c(ccc12)OCN(C)C3`: the growth was -38.2% (active).

`O=C1CSC(c2cn(-c3ccccc3)nc2-c2ccc(Cl)cc2)N1c1ccccc1` (stereo not drawn): the growth is 101% (inactive).

Consider `COc1ccc(-c2c3c(cn2Cc2cccc(OC)c2)-c2oncc2CCC3)cc1`, for which the growth is 95.1% (inactive).

As for `C#C[C@]1(O)CC[C@H]2[C@@H]3CC=C4c5sc(Nc6ccc(C)cn6)nc5CC[C@]4(C)[C@H]3CC[C@@]21C`, the growth is -45.6% (active).
